ChEMBL document CHEMBL4513141, “CO-ADD screening of NIH (USA) - Clinical Collection” (2021)
Entries with a potency or affinity are not part of this list.

Key:
Klebsiella pneumoniae = conditions: Concentration 20 uM; ASSAY_TEST Inhibition of Bacterial Growth; detection method Absorption (OD600); MEDIA CAMHB; plate type 384well; NBS; CORNING #3640; time 18 hr
Candida albicans = conditions: 20 µM
Cryptococcus neoformans = conditions: Concentration 20 uM; ASSAY_TEST Inhibition of Fungal Growth; detection method Resazurin; Absorption (OD600-OD570); plate type 384well; NBS; CORNING #3640

SMILES	Inhibition (Klebsiella pneumoniae) [%]	Inhibition (Candida albicans) [%]	Inhibition (Cryptococcus neoformans) [%]
CCC(=O)[N-]S(=O)(=O)c1ccc(-c2c(-c3ccccc3)noc2C)cc1.[Na+] [PARECOXIB SODIUM]	7.5	3.16	-0.82
NC(=O)c1cnccn1 [PYRAZINAMIDE]	10.9	1.92	-9.58
CN1CCN(c2nc3cc(C(F)(F)F)ccc3n3cccc23)CC1.O=C(O)/C=C\C(=O)O.O=C(O)/C=C\C(=O)O	7.65	3.61	2.72
CC(C)(C)C(O)/C=C/c1ccc2c(c1)OCO2 (configuration not stated) [STIRIPENTOL]	6.61	4.55	2.5
OCc1cc(C(O)CNCCCCCCOCCCCc2ccccc2)ccc1O (configuration not stated) [SALMETEROL]	16.35	5.42	-8.37
CC(C)[N+]1(C)C2CCC1CC(OC(=O)C(CO)c1ccccc1)C2.[Br-] (configuration not stated)	-0.09	0.17	-6.11
COc1cc(N)c(Cl)cc1C(=O)N[C@@H]1CCN(CCCOc2ccc(F)cc2)C[C@@H]1OC.O [(R,S)-CISAPRIDE MONOHYDRATE]	7.83	1.98	3.24
CCN(CC)CC(=O)Nc1c(C)cccc1C [LIDOCAINE]	14.92	1.15	-4.85
CC(=O)OCC(=O)[C@@]1(O)CC[C@H]2[C@@H]3CCC4=CC(=O)CC[C@]4(C)[C@H]3C(=O)C[C@@]21C [CORTISONE ACETATE]	12.5	1.99	-0.31
CCOc1cc(CC(=O)N[C@@H](CC(C)C)c2ccccc2N2CCCCC2)ccc1C(=O)O [REPAGLINIDE]	3.14	4.01	-6.91
CN(C/C=C/C#CC(C)(C)C)Cc1cccc2ccccc12.Cl [TERBINAFINE HYDROCHLORIDE]	11.69	32.9	35.41
CC(C)c1ccc2c(c1)c(SC(C)(C)C)c(CC(C)(C)C(=O)O)n2Cc1ccc(Cl)cc1	11.6	1.56	-9.17
N[C@@H](Cc1cc(I)c(Oc2cc(I)c(O)c(I)c2)c(I)c1)C(=O)O [LEVOTHYROXINE]	0.79	21.1	-5.43
C[C@H]1O[C@@H](O[C@H]2[C@@H](O)C[C@H](O[C@H]3[C@@H](O)C[C@H](O[C@H]4CC[C@@]5(C)[C@H](CC[C@@H]6[C@@H]5C[C@@H](O)[C@]5(C)C(C7=CC(=O)OC7)CC[C@]65O)C4)O[C@@H]3C)O[C@@H]2C)C[C@H](O)[C@@H]1O (some centres not stated)	10.13	4.95	-6
C=C(CC)C(=O)c1ccc(OCC(=O)O)c(Cl)c1Cl [ETHACRYNIC ACID]	8.53	21.1	-8.91
N[C@@H]1CONC1=O [CYCLOSERINE]	12	1.72	-5.65
O=C1CCC(N2C(=O)c3ccccc3C2=O)C(=O)N1 (configuration not stated) [THALIDOMIDE]	3.28	3.62	-0.8
CS(=O)(=O)O.Cc1c(O)cccc1C(=O)N[C@@H](CSc1ccccc1)[C@H](O)CN1C[C@H]2CCCC[C@H]2C[C@H]1C(=O)NC(C)(C)C [NELFINAVIR MESYLATE]	0.71	0.96	-18.17
Cl.NC[C@H]1CC[C@H](C(=O)Oc2ccc(CCC(=O)O)cc2)CC1 [CETRAXATE HYDROCHLORIDE]	11.26	4.33	-5.7
CCOc1cc(N)c(Cl)cc1C(=O)NCC1CN(Cc2ccc(F)cc2)CCO1.O=C(O)CC(O)(CC(=O)O)C(=O)O (configuration not stated) [MOSAPRIDE CITRATE]	16.24	1.57	-5.5
Cc1ncc([N+](=O)[O-])n1CC(O)CCl (configuration not stated) [ORNIDAZOLE]	14.36	2.15	-1.25
CC(=CCC1=C(C)C(=O)c2ccccc2C1=O)CCCC(C)CCCC(C)CCCC(C)C (configuration not stated)	6.75	3.2	1.23
CN1CCCCC1CCN1c2ccccc2Sc2ccc([S+](C)[O-])cc21.O=S(=O)(O)c1ccccc1 (configuration not stated) [MESORIDAZINE BESYLATE]	-1.64	4.29	2.61
COC1=CC(=O)C[C@@H](C)[C@]12Oc1c(Cl)c(OC)cc(OC)c1C2=O [GRISEOFULVIN]	11.08	3.42	-0.94
